PubChem BioAssay (NCATS)
Inconclusive results are not listed. A number with no mark means an inactive call. Calls of active or inactive are those of the source. Calls come from the whole dose curve; as a rule, active = well fitted cell-killing curve with a large enough effect; inconclusive = small, poorly fitted or top-dose-only effect, or effect the other way; inactive = no such curve, though single readings can be large or run the other way.

What was measured:
[1] = Viability qHTS for spleen associated tyrosine kinase inhibitor (SYKi) naive MV4-11 cells (AID 1963823); conditions: MV4-11 AML viability, CellTiter-Glo luminescence, 72 h; series mostly up to 45 µM; note: nearly all actives have a fitted effect of over 40% in size
Procedure, shortened: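 Read-out: CellTiter-Glo luminescence. Exposure: 72 hr, 37 C, 5% CO2, 95% humidity. Cells: MV4-11 without SYK inhibitor history, 500/well, qHTS format.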

[2] = Viability qHTS for spleen associated tyrosine kinase inhibitor (SYKi) drug resistant MV4-11 cells (AID 1963824); conditions: SYKi-resistant MV4-11 viability, CellTiter-Glo, 72 h; series mostly up to 45 µM; note: nearly all actives have a fitted effect of over 35% in size
Procedure, shortened: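 SYK inhibitor-resistant MV4-11 AML cells, 500 per well, added to predispensed compounds and incubated 72 hr at 37 C, 5% CO2. Viability measured by CellTiter-Glo luminescence after 10 min at room temperature.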
Potency is the fitted concentration of half-maximal effect.

| SMILES | Potency [1] | Potency [2] | viability (% of control) [1] | viability, % of control [2] |
| --- | --- | --- | --- | --- |
| OCC1OC(Oc2cc(O)cc(/C=C/c3ccc(OC4OC(CO)C(O)C(O)C4O)cc3O)c2)C(O)C(O)C1O (configuration not stated) | inactive | inactive |  |  |
| C=C1C(=O)O[C@@H]2/C=C(\CO)CC/C=C(/C=O)C[C@@H](O)[C@@H]12 | 3.66 µM (active) | 2.06 µM (active) |  |  |
| COc1cc2nc(C3CC3)nc(N3CCN(c4ccccc4OC)CC3)c2cc1OC | 16.4 µM (active) | 14.6 µM (active) |  |  |
| N#C/C(=C\c1ccc(O)c(O)c1)C(=O)NCCCc1ccccc1 | 8.2 µM (active) | 8.2 µM (active) |  |  |
| CN(CCCN1c2ccccc2CCc2ccccc21)CC(=O)c1ccc(Cl)cc1 | 23.7 µM (active) | 13.3 µM (active) |  |  |
| CC1CC(=O)[C@]2(O)C(C(=O)OCCc3ccc(O)c(O)c3)=CO[C@@H](O[C@@H]3O[C@H](CO)[C@@H](O)[C@H](O)[C@H]3O)[C@H]12 (some centres not stated) | inactive | inactive |  |  |
| COc1ccc(-c2nc(-c3cc(C(F)(F)F)cc(C(F)(F)F)c3)n(Cc3ccc(C(N)=O)cc3)c2-c2ccc(OC)cc2)cc1 | 7.31 µM (active) | 3.66 µM (active) |  |  |
| Cc1ccc(C(C)C)c(O[C@@H]2O[C@H](CO)[C@@H](O)[C@H](O)[C@H]2O)c1 | inactive | inactive |  |  |
| CC(=O)OC[C@]12[C@H](OC(C)=O)C(=O)[C@@H]3[C@@H](O)[C@@]14O[C@@]3(C)COC(=O)c1cccnc1[C@@H](C)[C@H](C)C(=O)O[C@@H]([C@H](O)[C@@H]2OC(C)=O)[C@]4(C)O | 1.72 µM (active) | 3.43 µM (active) |  |  |
| CC(=O)N1c2ccccc2C2(O)CC3C(=O)NC(CC(C)C)C(=O)N3C12 (configuration not stated) | inactive | inactive |  |  |
| Nc1ccc(-c2ccnc(NCCCNC(=O)c3c(Cl)cccc3Cl)n2)cc1 | 1.3 µM (active) | 1.3 µM (active) |  |  |
| CC(CCC1(O)OC2CC3C4CCC5CC(O[C@@H]6O[C@H](CO)[C@@H](O)[C@H](O)[C@H]6O[C@@H]6OC[C@@H](O)[C@H](O)[C@H]6O)C(O)CC5(C)C4CCC3(C)C2C1C)CO[C@@H]1O[C@H](CO)[C@@H](O)[C@H](O)[C@H]1O (some centres not stated) |  |  | 83.1% [at 9.25 µM] | 86.8% [at 9.25 µM] |
| COc1cc(/C=C/C(=O)O[C@H]2[C@H](O)[C@@H](CO)O[C@@]2(CO)O[C@H]2O[C@H](CO)[C@@H](O)[C@H](O)[C@H]2O)cc(OC)c1O | inactive | inactive |  |  |
| CC1(C)CC[C@]2(C(=O)O[C@@H]3O[C@H](CO)[C@@H](O)[C@H](O)[C@H]3O)CC[C@]3(C)C(=CCC4[C@@]5(C)C[C@H](O)[C@H](O[C@@H]6OC[C@@H](O)[C@H](O)[C@H]6O)[C@@](C)(CO)C5CC[C@]43C)C2C1 (some centres not stated) |  |  | 96.5% [at 9.25 µM] | 109% [at 9.25 µM] |
| CN[C@H](C(=O)N[C@H](C(=O)N(C)[C@H](/C=C(\C)C(=O)O)C(C)C)C(C)(C)C)C(C)(C)c1ccccc1 | inactive | inactive |  |  |
| CC1CC(=O)C2=C(C1)C1OC1C1(O)C2C(=O)c2cccc(O)c2C1O (configuration not stated) | inactive | inactive |  |  |
